The panel holds about 83,000 compounds, 20% with a hit somewhere; the sample as a whole holds those more often.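 Single-concentration screen, 48 h exposure, 96-well plates. Endpoint: percent growth. Below 10 = active.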 Values without a mark were called inactive. Activity calls are given as the source filed them.
How the values were obtained:
Assay in all cases: NCI-60 one-dose screen, 48 h (100 = growth as untreated, 0 = no growth, -100 = all killed)
Settings in all cases: 10 µM unless noted
[1] = test system: NCI-H23 lung
[2] = test system: NCI-H226 lung
[3] = test system: NCI-H322M lung
[4] = test system: HOP-62 NSCLC
[5] = test system: NCI-H460 lung
[6] = test system: HOP-92 NSCLC
[7] = test system: NCI-H522 lung
[8] = test system: A549/ATCC NSCLC
[9] = test system: 786-0 renal
[10] = test system: COLO 205 colon
[11] = test system: DU-145 prostate
[12] = test system: K-562 leukemia
[13] = test system: MALME-3M melanoma
[14] = test system: MDA-MB-231 breast
[15] = test system: RXF 393 renal
[16] = test system: SF-268 CNS
[17] = test system: SF-295 CNS
[18] = test system: SF-539 CNS
[19] = test system: UACC-257 melanoma
[20] = test system: M14 melanoma

Structure (SMILES) | growth [1] | growth [2] | growth [3] | growth [4] | growth [5] | growth [6] | growth [7] | growth [8] | growth [9] | growth [10] | growth [11] | growth [12] | growth [13] | growth [14] | growth [15] | growth [16] | growth [17] | growth [18] | growth [19] | growth [20]
C=C(C)[C@@H]1CC[C@]2(COC3CCCCO3)CC[C@]3(C)[C@H](CC[C@@H]4[C@@]5(C)C=C(C=O)C(=O)C(C)(C)[C@@H]5CC[C@]43C)[C@@H]12 (stereo not given in full) | -58.9% (active) | 1.68% (active) | 8.97% (active) | -68% (active) | -47.2% (active) | -91.6% (active) | -75% (active) | -63.5% (active) | -86.2% (active) | -32% (active) | -94.3% (active) | -24.9% (active) | -75.4% (active) | -37.7% (active) | -85.7% (active) | -67.1% (active) | -95.5% (active) | -74.3% (active) | -28.5% (active) | -62.9% (active)
C/C(=N\Nc1ccccc1)c1ccc(NC2=CC(=O)c3ccccc3C2=O)cc1 | 21.4% | 80.8% | 79% | 46.1% | 23.5% | 113% | 42.9% | 48.5% | 94.1% | 88.2% | 50.7% | 19.4% | -65% (active) | 62.4% | 92.1% | 64.4% | 55.2% | 92.9% | 67.9% | 26.3%
O=C(c1ccc(Br)cc1)C(Br)C(c1ccc(Cl)cc1)C(c1ccccc1)[N+](=O)[O-] (stereo not given) | 91.4% | 99.3% | 101% | 99.7% | 95.5% | 107% | 85.7% | 93.8% | 90.3% | 110% | 97.5% | 106% | 86.2% | 85.4% | 77.2% | 90.2% | 95.1% | 96% | 102% | 92.8%
Cc1ccc(S(=O)(=O)N2CCCN(c3nc(-c4ccccc4)nc4nc(-c5ccccc5)oc34)CC2)cc1 | 100% | 99.5% | 97.3% | 101% | 103% | 110% | 83.6% | 106% | 102% | 124% | 113% | 97.3% | 111% | 96.8% | 128% | 106% | 105% | 96% | 108% | 110%
Cc1oc(-c2ccc(Cl)cc2)nc1C1=NN(C(=O)c2ccncc2)C(c2ccccc2)C1 (stereo not given) | 87.3% | 84.6% | 93.7% | 107% | 98.6% | 96.1% | 86.6% | 87.7% | 83.4% | 108% | 101% | 85.9% | 101% | 76.7% | 82.3% | 89.2% | 89.4% | 95.6% | 103% | 99.2%
COc1ccc(-c2nc3c(c(-c4ccc(Cl)cc4)nn3-c3ccccc3)c(-c3ccccc3)c2C#N)cc1 | 103% | 97.4% | 102% | 111% | 104% | 120% | 96.3% | 95.9% | 108% | 118% | 104% | 100% | 103% | 111% | 134% | 106% | 102% | 103% | 95.9% | 92.3%
Clc1ccc2nn3c4ccccc4c(OCCN4CCOCC4)nc3c2c1 | 87.1% | 94.6% | 84.4% | 90.6% | 99.9% | 72.9% | 74.5% | 91.8% | 80.9% | 90% | 98.9% | 88.2% | 134% | 81.4% | 79.3% | 91.8% | 93.9% | 91.6% | 107% | 122%
COc1ccc(Nc2ncc(I)c(NCCCNC(=O)C3CCC3)n2)cc1 | 8.39% (active) | 5.32% (active) | 6.78% (active) | -21.3% (active) | 8.88% (active) | -7.19% (active) | 52.2% | -37.6% (active) | 9.69% (active) | -59.3% (active) | 16.3% | 25.7% | 41% | -45.4% (active) | -84.1% (active) | 14.7% | 20.8% | -34.5% (active) | 75.3% | 43%
Cc1cc(C)c2c(c1)N(C)c1ncnc(-n3c(C)nc4cc(C)ccc43)c1CC2C (stereo not given) | 61.7% | 61.6% | 73.4% | 43.7% | 22.6% | 11.2% | 19.4% | 26.3% | 30.1% | 54.1% | 55.3% | 12.4% | 45.4% | 61.2% | -10.4% (active) | 45.9% | 9.14% (active) | 25.2% | 25.8% | 25.3%
COc1cc(C=C2C(=O)NC(=S)NC2=O)cc(CN2CCCC2)c1O | 103% | 103% | 105% | 103% | 109% | 92.8% | 96.4% | 96.6% | 102% | 120% | 113% | 108% | 108% | 111% | 103% | 99.6% | 104% | 101% | 98.8% | 109%
C(=C(\C1=NCCN1)n1ccc2ccccc21)/c1ccccc1 | 97% | 93.5% | 97.7% | 96.3% | 101% | 78.7% | 89.7% | 99.9% | 98.3% | 107% | 103% | 96.7% | 93.4% | 96.8% | 89.9% | 91.8% | 99.3% | 99.5% | 93.3% | 91.4%
CCN1C(=O)N(c2ccccc2)C2NC(=S)N(/N=C/C=C/c3ccccc3OC)C21 (stereo not given) | 39.6% | 49.9% | 41.8% | 35.1% | 3.66% (active) | 43.4% | 9.88% (active) | 24.1% | 26% | 6.54% (active) | 5.45% (active) | 9.41% (active) | 40.9% | 16.7% | 62.2% | 47.3% | 14.2% | -13.3% (active) | 22% | 11.2%
COc1ccc(C(O)c2cc3c(N)c(C(=O)Nc4cccc5ccccc45)sc3nc2C)cc1 (stereo not given) | 23.3% | 18.6% | 39.1% | 25.6% | -20.2% (active) | 51% | 0% (active) | 11.6% | 16.2% | -34.3% (active) | 1.19% (active) | 12% | 27.7% | 13.6% | 27% | 9.53% (active) | 12.9% | 4.62% (active) | 35.3% | 15%
c1ccc(Nc2nc3c(s2)CCc2c[nH]cc2-3)nc1 | 91.1% | 74.7% | 90.5% | 92.7% | 100% | 88.9% | -49.9% (active) | 91.6% | 105% | 98.4% | 103% | 66.3% | 92.5% | 82.7% | 104% | 92.5% | 107% | 106% | 88.7% | 102%
Cc1cc(O)c(=O)cc2c1C[C@H]1CC(C)(C)/C=C/C[C@]3(C)Oc4cc(=O)c(O)cc(C)c4C[C@H]3C[C@H](O)[C@@]1(C)O2 | -16.7% (active) | 11.9% | 24.3% | 0.636% (active) | -6.53% (active) | 2.97% (active) | -24.9% (active) | -7.87% (active) | -1.45% (active) | -14.7% (active) | 22.3% | 1.9% (active) | 0.782% (active) | 13.5% | 19.8% | 18.5% | 3.52% (active) | 6.95% (active) | -6.56% (active) | -34% (active)

From PubChem BioAssay (NCI)
